± gives the standard deviation.
Experiments:
Details in all cases: modulator concentration 10 µM
[1] = test system: RAW-Dual (murine macrophage reporter line); experiment: NF-kB reporter (SEAP) activity fold change vs agonist alone; higher = enhanced NF-kB activity
Summary of the method: (§1)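 RAW-Dual murine macrophage reporter cells were seeded at 50 000 per well in 384-well plates and pre-incubated 1 hour at 37 °C with compound pin-transferred to 10 μM final. After 1 hour, a PRR agonist was added and cells incubated overnight. Supernatant NF-κB (SEAP, QUANTI-Blue, 620 nm absorbance) and IRF (Lucia luciferase, QUANTI-Luc, luminescence) signals were divided by the mean agonist-only control on the same plate to give fold change. Two replicate plates were averaged, with errors by propagation.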

[2] = test system: RAW-Dual (murine macrophage reporter line); experiment: IRF reporter (Lucia luciferase) activity fold change vs agonist alone; higher = enhanced IRF activity
Summary of the method: as §1

[3] = test system: RAW-Dual (murine macrophage reporter line); experiment: viability score (confluency relative to resting cells, overnight) (fraction); higher = more viable, active = viable (0.7 or more)
Summary of the method: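 RAW-Dual macrophages in 384-well plates were exposed overnight to compound at 10 μM final. Confluency was imaged with IncuCyte, and two confluency masks were generated with IncuCyte software over all imaged wells. The viability score is confluency expressed relative to resting cells. Compounds were called viable if both masks exceeded 70% of resting cells.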

[4] = agonist: CpG ODN 1826 0.5 ug/mL

Row | SMILES | NF-kB reporter [1, 4] | NF-kB reporter ([1]; agonist: LPS 0.1 ug/mL) | NF-kB reporter ([1]; agonist: MPLA […]) | IRF reporter ([2]; agonist: 3'3'-cGAMP 10 ug/mL) | IRF reporter ([2]; agonist: LPS 0.1 ug/mL) | IRF reporter ([2]; agonist: MPLA […]) | viability score [3]
1 | Cc1nc2ccc(Cl)cn2c(=O)c1NC(=O)c1c(F)cccc1Cl | 0.78 ± 0.034 | 1.05 ± 0.11 | 0.96 ± 0.083 | 1.05 ± 0.049 | 1.09 ± 0.25 | 1.2 ± 0.41 | 0.965 (active)
2 | O=[N+]([O-])c1ccc(OCC(O)CN2CCN(c3ccccc3)CC2)cc1 (configuration not stated) | 0.91 ± 0.072 | 1.02 ± 0.059 | 0.964 ± 0.086 | 0.982 ± 0.024 | 1.42 ± 0.19 | 1.15 ± 0.15 | 1.01 (active)
3 | CC(=NN1CCN(C2c3ccccc3-c3ccccc32)CC1)c1ccccc1O | 0.953 ± 0.12 | 0.94 ± 0.052 | 0.962 ± 0.069 | 1.02 ± 0.036 | 1.35 ± 0.12 | 0.984 ± 0.086 | 1.02 (active)
4 | CN1C(=O)C(=NNC(=O)c2ccccc2Cl)c2cc(Br)cc(Br)c21 | 1.13 ± 0.091 | 0.997 ± 0.081 | 1.03 ± 0.057 | 0.897 ± 0.15 | 1.12 ± 0.078 | 1.01 ± 0.32 | 1 (active)
5 | NC(=O)c1cccc2cn(-c3ccc([C@@H]4CCCNC4)cc3)nc12 | 0.187 ± 0.014 | 0.573 ± 0.051 | 0.85 ± 0.072 | 0.508 ± 0.051 | 0.559 ± 0.07 | 0.977 ± 0.088 | 0.887 (active)
6 | Cl.Clc1ccc2nsnc2c1NC1=NCCN1 | 0.8 ± 0.14 | 0.932 ± 0.14 | 0.993 ± 0.076 | 0.791 ± 0.066 | 0.995 ± 0.17 | 1.06 ± 0.23 | 1 (active)
7 | CN(C)CC/C=C1/c2ccccc2COc2ccc(CC(=O)O)cc21.Cl | 1.35 ± 0.26 | 1.22 ± 0.36 | 1.66 ± 0.75 | 0.953 ± 0.039 | 1.42 ± 0.17 | 1.2 ± 0.094 | 0.992 (active)
8 | O=S(=O)(c1ccc(-n2cccn2)cc1)N1CC(n2cc(C3CC3)nn2)C1 | 1.01 ± 0.068 | 1.11 ± 0.1 | 0.939 ± 0.066 | 0.966 ± 0.076 | 1.21 ± 0.077 | 0.999 ± 0.085 | 0.993 (active)
9 | O=C(NC(=S)Nc1ccccc1C(F)(F)F)c1cccc(I)c1 | 0.927 ± 0.088 | 0.989 ± 0.076 | 0.9 ± 0.066 | 0.989 ± 0.025 | 1.24 ± 0.13 | 1.09 ± 0.14 | 1.01 (active)
10 | COC(=O)CSc1ccc2nnc(-c3ccc(F)cc3)n2n1 | 1.12 ± 0.088 | 1.1 ± 0.057 | 1.06 ± 0.023 | 0.71 ± 0.05 | 0.719 ± 0.042 | 0.803 ± 0.069 | 1 (active)
11 | Cc1nc(SCC(=O)N2CCCCCC2)[nH]c(=O)c1C | 1.15 ± 0.077 | 1.17 ± 0.14 | 0.909 ± 0.04 | 1 ± 0.064 | 1.07 ± 0.14 | 0.977 ± 0.3 | 1 (active)
12 | CCCCNC(=O)Cc1ccc(Br)cc1 | 0.947 ± 0.15 | 0.904 ± 0.11 | 0.913 ± 0.11 | 0.986 ± 0.052 | 1.29 ± 0.25 | 1.4 ± 0.33 | 0.989 (active)
13 | CCOc1ccccc1OCCCCOc1cccc(Cl)c1 | 0.947 ± 0.15 | 1.04 ± 0.093 | 0.951 ± 0.084 | 0.956 ± 0.025 | 1.21 ± 0.15 | 1.23 ± 0.2 | 1 (active)
14 | COc1ccc(C(=O)NCCOc2cc(C)cc(C)c2)cc1OC | 1.48 ± 0.12 | 1 ± 0.056 | 0.827 ± 0.062 | 1.02 ± 0.045 | 1.42 ± 0.19 | 1.03 ± 0.21 | 1.01 (active)
15 | CCOc1ccc(CN(CCc2ccc3c(c2)OCO3)Cc2cccc3ccccc23)cc1 | 0.73 ± 0.071 | 0.888 ± 0.074 | 1.07 ± 0.074 | 0.619 ± 0.061 | 0.908 ± 0.045 | 1.04 ± 0.18 | 0.998 (active)
16 | Cc1cc(CNC(=O)CCc2ccc(C(F)(F)F)cc2)c(C)o1 | 1.09 ± 0.061 | 1.01 ± 0.089 | 0.877 ± 0.038 | 1.2 ± 0.069 | 1.14 ± 0.068 | 1.25 ± 0.33 | 0.957 (active)
17 | O=C(OC(=Cc1nccn1Cc1ccc(Cl)cc1)c1ccccc1)c1ccccc1 | 0.323 ± 0.021 | 0.481 ± 0.05 | 0.394 ± 0.026 | 0.37 ± 0.015 | 1.36 ± 0.12 | 1.51 ± 0.13 | 0.973 (active)
18 | O=c1c(O)c(-c2ccc(O)c(O)c2)oc2cc(O)cc(O)c12 | 1.06 ± 0.26 | 1.04 ± 0.093 | 1.47 ± 0.12 | 0.356 ± 0.021 | 1.08 ± 0.23 | 1.12 ± 0.14 | 0.982 (active)
19 | Cc1ccc(Sc2cc(Sc3ccc(C)cc3)c3noc4c3c2C(=O)c2ccccc2-4)cc1 | 0.971 ± 0.078 | 1.03 ± 0.075 | 0.957 ± 0.09 | 0.959 ± 0.052 | 1.28 ± 0.21 | 1.49 ± 0.38 | 1.01 (active)
20 | Oc1nc(O)nc(N(c2ccccc2)c2ccccc2)n1 | 1.18 ± 0.095 | 1.02 ± 0.098 | 1.02 ± 0.09 | 1 ± 0.13 | 1.09 ± 0.15 | 1.08 ± 0.29 | 1 (active)
21 | CCN(CC)CCNC(=O)c1c(C)[nH]c(/C=C2\C(=O)Nc3ccc(F)cc32)c1C | 0.102 ± 0.0079 | 0.192 ± 0.015 | 0.475 ± 0.031 | 0.0578 ± 0.003 | 0.0794 ± 0.014 | 0.0928 ± 0.022 | 0.359 (inactive)
22 | Cc1ccc(NC(=O)c2ccc(CN3CCN(C)CC3)cc2)cc1Nc1nc(-c2cccnc2)cs1 | 0.228 ± 0.018 | 1.18 ± 0.067 | 1.74 ± 0.17 | 0.414 ± 0.051 | 0.703 ± 0.051 | 0.691 ± 0.058 | 0.981 (active)
23 | CCN(CC)CCOC(=O)c1ccc(N)cc1Cl.Cl | 1.06 ± 0.094 | 0.971 ± 0.048 | 1.04 ± 0.038 | 0.957 ± 0.087 | 1.01 ± 0.089 | 0.897 ± 0.077 | 0.999 (active)
24 | Cc1ccc(S(=O)(=O)O)cc1.NC(=O)c1cccc2cn(-c3ccc([C@@H]4CCCNC4)cc3)nc12 | 0.0798 ± 0.0034 | 0.142 ± 0.017 | 0.372 ± 0.027 | 0.041 ± 0.0076 | 0.0678 ± 0.01 | 0.0808 ± 0.016 | 0.881 (active)
25 | CCN1CCCC1CNC(=O)c1cc(S(N)(=O)=O)ccc1OC (configuration not stated) | 1.01 ± 0.11 | 1.06 ± 0.07 | 0.992 ± 0.052 | 1.02 ± 0.11 | 0.982 ± 0.11 | 0.865 ± 0.068 | 1 (active)
26 | CCN1CC(CCN2CCOCC2)C(c2ccccc2)(c2ccccc2)C1=O.Cl.O (configuration not stated) | 1 ± 0.15 | 1.19 ± 0.24 | 1.79 ± 0.72 | 0.919 ± 0.028 | 1.37 ± 0.43 | 1.03 ± 0.083 | 1 (active)
